The campaign covered roughly 2,300 compounds. About 1,200 (52%) were called active. So high a share suggests a set chosen from earlier hits. This is one part of the list. Measured potencies and affinities stand elsewhere. Values without a mark were called inactive. How the calls were made is not given here.
experiment: mammalian cell cytotoxicity, dose response, cytotoxicity control for M. tuberculosis inhibitor project (AID 435019); settings: cytotoxicity counter-screen; series mostly up to 40 µM; viability: at the top concentration;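 further: 0% = background wells and 100% = vehicle-treated cells; lower values mean fewer viable cells so more cytotoxicity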

| Structure (SMILES) | viability |
| --- | --- |
| CCOC(=O)Oc1ccc2oc(C)c(C(=O)OCCOC)c2c1 | 96.6% |
| Cc1nc(SCC(=O)NCC2CCCO2)c2c3c(sc2n1)CCCC3 (stereo unspecified) | 85.9% |
| COc1ccc(-c2cc(-c3ccc(OC)cc3)[nH]n2)cc1 | 80.1% |
| O=C(OCC(=O)N1CCN(c2ccccc2)CC1)c1cnc(Cl)c(Cl)c1 | 91.1% |
| Cc1ccc2nc(-c3cccc(Br)c3)cc(C(=O)NC3=NCCS3)c2c1 | 80.2% |
| CCOC(=O)N1CCC(n2c(SCC(=O)OCc3ccccc3)nc3ccsc3c2=O)CC1 | 87.9% |
| CCCC12CN3CC(CCC)(CN(C1)C3c1ccccn1)C2=O (stereo unspecified) | 93.6% |
| C(=N\N1CCN(C2c3ccccc3-c3ccccc32)CC1)/c1ccccn1 | 82.1% |
| CCOC(=O)Cn1c(-c2ccccc2)ccc(C#N)c1=O | 92.6% |
| CCOc1[nH]n(-c2ccccc2)c(=O)c1C=Nc1ccc(OC)cc1 | 94.3% |
| COCCNC(=S)N/N=C(\C)c1ccc(OC)cc1 | 89.5% |
| COc1ccccc1/C(C)=N/NC(=S)NCc1ccccc1 | 87.8% |
| Nc1c(-c2ccccn2)cnn1-c1nc(-c2ccc(F)cc2)cs1 | 88.1% |
| CCOC(=O)c1cc(-c2csc(Nc3c(C)cc(C)cc3C)n2)on1 | 104% |
| O=C(CCN1C(=O)C2CCCCC2C1=O)Nc1nc(-c2ccc(F)c(F)c2)cs1 (stereo unspecified) | 97.2% |
| CCCOc1ccc2oc(=O)c3c(c2c1)CCCN3C(=O)CN1CCN(c2ncccn2)CC1 | 92.2% |
| CCOC(=O)c1cc(/C(C)=N/OC(=O)c2ccc(C(C)(C)C)cc2)on1 | 91.9% |
| O=C(Nc1cc(N2CCOCC2)ncn1)NC1(C(F)(F)F)Oc2ccc(Cl)cc2O1 (stereo unspecified) | 85.2% |
| CCc1ccc(-c2csc(-c3c[nH]c4ccccc34)n2)cc1 | 91% |

| Structure (SMILES) | viability |
| --- | --- |
| Cc1ccc(CNc2ccc3c(c2)ncn3C(C)(C)C)cc1 | 85.7% |
| CCn1c(SCC(=O)N(C)CCC#N)nc2cc(S(=O)(=O)N3CCOCC3)ccc21 | 98% |
| CCc1ccc(N=Nc2ccc(O)c3[nH]cnc23)cc1 | 82.3% |
| C=CCOc1ccc(/C=C/C(=O)OCC(=O)NCC2CCCO2)cc1 (stereo unspecified) | 95.9% |
| CCCCOC(=O)CCN1C(=O)/C(=C2\SC(=S)N(CCC(=O)OCCCC)C2=O)SC1=S | 80.7% |
| Cc1ccc(NC(=O)Cn2ccsc2=N)c([N+](=O)[O-])c1 | 101% |
| COc1ccc(-c2nc(C#N)c(N3CCc4ccccc4C3)o2)cc1OC | 81.8% |
| c1ccc(C2[C@H]3CN(CC4CCCCC4)[C@H](c4ccccc4)C34CC2(c2cccnc2)C4)cc1 (stereo partly specified) | 93.8% |
| COc1ccc(NC(C#N)c2ccc(OC)cc2)cc1 (stereo unspecified) | 96.6% |
| O=[N+]([O-])c1c(C(Cl)Cl)nn(-c2ccc(Cl)cc2)c1N1CCCCC1 | 84.8% |
| O=C(COc1ccccc1)NNc1nc2ccccc2s1 | 99% |
| O=C(NC(=S)Nc1cccc2cccnc12)c1ccccc1 | 100% |
| C/C(=N\NC(=S)Nc1cccc(C)c1)c1cccc(N)c1 | 91% |
| O=C(COc1cccc(Oc2ccccc2)c1)Nc1ncccn1 | 93.8% |
| COc1ccc(Oc2ccc(N/C=C/C(=O)C(C)(C)C)cc2)cc1 | 90.7% |
| CCOc1ccc(NC(=S)Nc2ccc(C)c([N+](=O)[O-])c2)cc1 | 90.6% |
| O=c1c2c(-c3ccccc3)csc2ncn1/N=C/c1ccc(O)c([N+](=O)[O-])c1 | 88.3% |
| Cc1cc(C)n2nc(N)c(N=Nc3ccccc3)c2n1 | 95.7% |
| Cc1ccccc1-n1c(O)c(C=Nc2ccc3c(c2)OCO3)c(=O)[nH]c1=O | 104% |

| Structure (SMILES) | viability |
| --- | --- |
| S=c1[nH]c2ccc3ccccc3c2[nH]1 | 86.2% |
| CC1CN(C(=S)SCC(=O)c2ccc([N+](=O)[O-])cc2)CC(C)O1 (stereo unspecified) | 93.9% |
| Cc1ncsc1CCOC(=O)c1ccc([N+](=O)[O-])cc1 | 94.8% |
| O=C(c1ccc(CNc2c(N3CCCC3)c(=O)c2=O)cc1)N1CC=C(c2ccccc2)CC1 | 91.6% |
| O=c1oc(-c2cccs2)nc2c1cnn2-c1ccccc1 | 97.4% |
| Cc1nc2ccc(NC(=O)N(C(C)C)C(C)C)cc2s1 | 93.6% |
| CCN1c2ccccc2N(C)C1(C)c1ccccc1 (stereo unspecified) | 94.9% |
| COC(=O)CSc1ncnc2c1sc1nc3c(cc12)COC(C)(C)C3 | 82.5% |
| Cc1ccc(NC(=O)COC(=O)C(NS(=O)(=O)c2ccc(Cl)cc2)C(C)O)cc1C (stereo unspecified) | 86.8% |
| Fc1ccc(N/N=C2/CC(c3ccccc3)Oc3ccccc32)c(F)c1 (stereo unspecified) | 97.5% |
| CCCCc1cc(=O)oc2cc(O)ccc12 | 86.2% |
| CCCCN1C(=N)N([C@@H](CCC)CN2CCC[C@H]2CN2C(N)=NC[C@@H]2Cc2ccccc2)C[C@H]1Cc1ccccc1 | 92.3% |
| O=C(CNC(=O)c1ccc(Cl)cc1)c1ccc(Cl)cc1 | 87.5% |
| CCOC(=O)COc1cc(O)c2c(=O)cc(-c3ccccc3)oc2c1 | 102% |
| CC(=O)/C=C(\C)Nc1ccccc1O | 84.8% |
| N#Cc1nccnc1S(=O)(=O)c1cccs1 | 99.3% |
| CCOC(=O)C(=NC1CCS(=O)(=O)C1)NNc1ccc(Br)cc1 (stereo unspecified) | 99.3% |
| O=C(C[n+]1ccc(C(=O)c2ccccc2)cc1)Nc1ccc(C(F)(F)F)cc1 | 104% |
